# Assay results taken from the supplement of paper PMC9694430.
# Where a name gives a salt, the structure may show the parent alone.
# Key:
# Test in all cases: thermal shift delta Tm vs DMSO control; higher = stronger stabilization (binding)
# Conditions in all cases: 12.5 µM; protein concentration 2 µM
# [1] = tested on: LOC_OS01G57100-cb003
# In short: (§1)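 Compounds dissolved in DMSO were added to purified rice kinase domain constructs, which had been expressed in E. coli, for differential scanning fluorimetry. Each well held 19.5 μl of 2 μM kinase in 100 mM potassium phosphate pH 7.5, 150 mM NaCl, 10% glycerol and 5 × SYPRO Orange. Fluorescence was followed from 25°C to 95°C at a rate of 0.05°C/s. Shifts in Boltzmann-fitted melting temperature are triplicate means relative to DMSO-only protein.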
# [2] = tested on: LOC_OS01G60330-cb001
# In short: as §1
# [3] = tested on: LOC_OS01G60700-cb002
# In short: as §1
# [4] = tested on: LOC_OS01G63280-cb003
# In short: as §1
# [5] = tested on: LOC_OS01G67340-cb003
# In short: as §1
# [6] = tested on: LOC_OS01G70970-cb002
# In short: as §1
# [7] = tested on: LOC_OS02G07810-cb001
# In short: as §1
# [8] = tested on: LOC_OS02G08530-cb003
# In short: as §1
# [9] = tested on: LOC_OS02G14120-cb001
# In short: as §1
# [10] = tested on: LOC_OS02G17970-cb001
# In short: as §1
SMILES,thermal shift delta Tm [1] [°C],thermal shift delta Tm [2] [°C],thermal shift delta Tm [3] [°C],thermal shift delta Tm [4] [°C],thermal shift delta Tm [5] [°C],thermal shift delta Tm [6] [°C],thermal shift delta Tm [7] [°C],thermal shift delta Tm [8] [°C],thermal shift delta Tm [9] [°C],thermal shift delta Tm [10] [°C]
O=C(O)c1ccc2c3c1cccc3c(=O)n1c3ccccc3nc21,1.73,3.73,1,0.76,1,0.87,0.5,0.93,3.53,0.44
CCCCCCCCc1ccc(CCC(N)(CO)CO)cc1 [Fingolimod (FTY720) HCl],0.23,0.41,0.6,-1.03,-0.42,-0.82,-1.73,-0.4,-0.78,-0.74
N#CC[C@H](C1CCCC1)n1cc(-c2ncnc3[nH]ccc23)cn1,0.48,1.16,0.62,0.56,0.07,0.28,1.11,1.14,3.58,0.47
CCS(=O)(=O)N1CC(CC#N)(n2cc(-c3ncnc4[nH]ccc34)cn2)C1,2.25,0.75,1.26,1.3,0.81,0.39,0.37,1.89,4.11,0.86
Cc1ccc2nc(NCCN)c3ncc(C)n3c2c1,0.95,0.28,0.64,0.27,0.55,0.33,0.4,0.92,0.86,0.51
CN1CCN(CCOc2cc(OC3CCOCC3)c3c(Nc4c(Cl)ccc5c4OCO5)ncnc3c2)CC1 [Saracatinib (AZD0530)],0.72,1.51,1.11,0.03,0.29,0.9,0.55,1.2,8.8,0
CNc1nc(-c2ccc3c(N)n[nH]c3c2)cc(N2C[C@@H](C(=O)NC3CCCCC3)CC[C@H]2C)n1,2.04,0.28,2.12,0.81,-0.04,0.71,1.63,1.27,0.75,1.01
N#CC(=C(/N)Sc1ccccc1N)/C(C#N)=C(\N)Sc1ccccc1N,-0.44,2.17,0.48,2.36,0.77,0.62,1.33,1.04,0.63,0.85
COc1ccc(-c2ccc3c(N4CCOC[C@@H]4C)nc(N4CCOC[C@@H]4C)nc3n2)cc1CO,0.87,0.93,0.64,-0.13,-0.69,0.1,0.28,0.31,-1.22,-0.06
"Cc1cc(Nc2ncnc3ccc(NC4=NC(C)(C)CO4)cc23)ccc1Oc1ccn2ncnc2c1 [Irbinitinib (ARRY-380, ONT-380)]",1.92,0.15,-0.86,-1.49,-1.04,-0.85,-0.86,0.22,0.7,0.09
